CHRM1 agonist: agonists of human M1 muscarinic receptor; CHO-K1 hM1, Fluo-8 calcium fluorescence, agonist mode; 0% DMSO, 100% acetylcholine EC100; activation, % at 3 µM; P11229; 0.33% of 360,000 active;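 active means activation above the run's mean compound activation plus 3 SD, cut at about 16% in these data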;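 further: peak over basal fluorescence ratio within a 140 s kinetic read after compound addition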
Target sequence (P11229 whole entry, looked up): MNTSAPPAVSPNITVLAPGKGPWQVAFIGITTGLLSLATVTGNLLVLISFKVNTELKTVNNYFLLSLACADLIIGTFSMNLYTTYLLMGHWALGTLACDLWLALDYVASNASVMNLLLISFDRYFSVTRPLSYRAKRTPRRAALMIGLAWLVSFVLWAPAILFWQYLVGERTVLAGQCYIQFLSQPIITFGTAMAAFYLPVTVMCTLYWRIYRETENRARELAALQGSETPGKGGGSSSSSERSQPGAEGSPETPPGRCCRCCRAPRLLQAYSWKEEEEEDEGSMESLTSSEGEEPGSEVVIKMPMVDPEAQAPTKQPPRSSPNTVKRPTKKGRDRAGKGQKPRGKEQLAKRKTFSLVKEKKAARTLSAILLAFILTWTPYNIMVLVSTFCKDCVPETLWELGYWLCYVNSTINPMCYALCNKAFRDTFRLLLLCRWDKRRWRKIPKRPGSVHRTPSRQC
CHRM1 PAM: potentiates human M1 receptor response to acetylcholine. 0.088% of 360,000 active. P11229. activation, % at 3 µM. CHO-K1 hM1, Fluo-8 calcium fluorescence, ACh EC20; 0% = ACh EC20, 100% = maximal ACh; in the data active means activation above about 19%, passing the limit was not always enough
M1 ag parental: M1 agonist counterscreen hit in parental CHO-K1 cells. AID 602248. 0.48% of 360,000 active. Fluo-8 calcium fluorescence; scaled to maximal ATP response, vehicle zero. activation, % at 3 µM; in the data active means activation above about 15%;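 further: untransfected CHO-K1 host cells lacking M1 receptor as counterscreen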
CHO-K1 Ca antag: counter-screen for M1 antagonists: effect in parental CHO-K1 cells. ATP-induced calcium, Fluo-8 fluorescence. inhibition, % at 3 µM. 0.6% of 360,000 active;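 active means inhibition above a per-plate cutoff, the plate's mean sample inhibition plus 3 SD, cut at about 24% in these data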;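 further: 0% = DMSO plus EC80 ATP and 100% = DMSO alone without ATP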
CHRM1 antagonist: blocks human M1 muscarinic receptor | P11229 | CHO-K1 hM1, Fluo-8 calcium fluorescence, ACh EC80 antagonist | inhibition, % at 3 µM | 1.3% of 360,000 active | AID 588852;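 active means percent inhibition above its own plate's cutoff, namely the mean of that plate's compound wells plus 3 SD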;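 further: peak over basal fluorescence ratio during 140 s after agonist addition; 0% = ACh EC80 plus DMSO and 100% = DMSO alone without agonist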
M1 PAM parental: M1 PAM counterscreen hit in parental CHO-K1 cells | AID 602247 | 0.02% of 360,000 active | ATP EC20, Fluo-8 calcium fluorescence; 0% at ATP EC20, 100% at ATP max | activation, % at 3 µM;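 active means activation above the run cutoff, the mean activation of all test compounds plus 3 SD, cut at about 40% in these data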;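 further: peak over basal fluorescence ratio in a 140 s read after ATP addition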
* hit, by the source's call; . = no result given. This is a sample that favours compounds with a hit; in the whole collection about 2.3% have one here.

SMILES	CHRM1 agonist	CHRM1 PAM	M1 ag parental	CHO-K1 Ca antag	CHRM1 antagonist	M1 PAM parental
C=C1C(=O)C=C2CN(C(=O)c3ccccc3)[C@@](Cc3ccc(F)cc3)(C(=O)OC)[C@@H]12	72*	-34	75*	83*	103*	-16
O=S(=O)(c1ccc(N2CCCC2)cc1)C(F)(F)F	-3	-14	10	27*	25	-13
COc1ccc(CN2C(=O)C(CC(=O)NC3CCCCC3)CC(C(=O)N(C(C)C)C(C)C)=C2C)cc1 (stereo not given)	-7	9	0	-9	-11	14
Nc1c([N+](=O)[O-])c(=O)sc2ccccc12	-5	10	15*	-1	-5	10
CN(C)C=Nc1c(Br)cc(Br)c2nonc12	45*	-19	18*	17	14	4
O=C(NC1CC1)c1ccc(-c2cnc3cccnn23)cc1	-1	3	0	0	-6	4
CC(C)C(=O)N1CCCC1(C)C(=O)Nc1ccc(-n2cncn2)cc1 (stereo not given)	-2	18	0	2	-26	-5
COc1ccc(Cl)cc1C(=O)NCC(c1ccco1)N1CCCC1 (stereo not given)	-5	-12	1	-8	14	16
CC(Oc1ccccc1F)C(=O)NNC(=O)C1CC(=O)N(c2ccc3c(c2)OCCO3)C1 (stereo not given)	-4	-4	0	11	8	-19
CCOC(=O)C1=C(C)N(C)C(C)=C(C(=O)OCC)C1c1ccc(C(=O)OC)cc1	-4	-22	-1	-25	53*	8
COc1ccc(C)cc1N/C(N)=N/c1nc(C)cc(C)n1	-11	7	3	-11	-8	24
O=C(COc1cccc2ccccc12)NCc1cccnc1	-4	2	0	-17	-2	16
CC(C)N(CC#CCC(O)(c1ccccc1)c1ccccc1)C(C)C	-10	-23	1	-8	39*	22
O=S(=O)(c1ccc(F)c(F)c1F)N1CCN(c2ncnc3sccc23)CC1	3	-16	8	-6	26	-4
COc1ccc(C2=NOC(C(=O)Nc3ccc4c(c3)OCCO4)C2)c(OC)c1 (stereo not given)	-1	7	1	10	-5	-2
COc1ccc(C(=O)NNC(=S)NC(=O)c2cccs2)cc1	10	-9	14	-25	12	6
O=C(NCc1cccc(C(F)(F)F)c1)c1[nH]c(C(F)(F)F)nc1-c1ccccc1	7	-5	6	20	-8	-12
O=C1N/C(=C/c2cccn2-c2ccccc2)C(=O)N1Cc1ccc(F)cc1	-6	-1	0	-11	1	20
COC(=O)[C@]1(Sc2ccc(OC)cc2)CC(=O)N[C@@H]1c1ccccc1	.	.	4	-17	.	-8
CCCCC(=O)NC(=S)NNC(=O)c1ccc(Cl)cc1Cl	25*	-5	26*	-16	6	3
Cc1ccc(C(=O)NCCSc2c(C)[nH]c3ccccc23)cc1[N+](=O)[O-]	-4	-15	5	5	14	-3
Cc1c(OCC(=O)NCc2cccnc2)ccc2c3c(c(=O)oc12)CCCC3	-2	-4	1	-13	3	5
Cc1cc(C)nc(NS(=O)(=O)c2ccc(NC(=O)C3(c4ccc([N+](=O)[O-])cc4)CCCC3)cc2)n1	24*	8	13	-1	15	29
CC1CCN(C(=O)c2ccc(CSc3nc4ccncc4n3Cc3ccc(F)cc3)cc2)CC1	-12	-27	1	4	38*	13
C[C@@H]1CN([C@H](C)CO)C(=O)CCCn2nncc2CO[C@@H]1CN(C)S(=O)(=O)c1cccc(F)c1	-8	-3	1	-12	-3	28
SMILES	CHRM1 agonist	CHRM1 PAM	M1 ag parental	CHO-K1 Ca antag	CHRM1 antagonist	M1 PAM parental
O=C(NCc1ccc(Cl)cc1)C1CCN(S(=O)(=O)c2ccc(N3CCCC3=O)cc2)CC1	1	-15	9	1	33*	-26
Cc1ccc(C(O)c2ncc(-c3cccc(C(F)(F)F)c3)[nH]2)cc1F (stereo not given)	-1	4	3	4	-2	13
CCOC(=O)C1=C(Cc2ccc(OC)cc2)C(=O)c2ccccc2C1=O	8	-9	15*	25*	36*	-2
COc1ccccc1N1CCN(C(=O)c2ccc(CS(=O)(=O)c3ccccc3OC)o2)CC1	17*	-3	4	12	12	5
CC(C)(C)c1ccc(C(=O)NC(=S)NNC(=O)COc2ccccc2)cc1	24*	0	2	-4	4	2
COCCNc1nc(NCc2ccccc2F)c2sccc2n1	-2	-6	8	1	0	11
O=C(Nc1ccc(N2CCN(C(=O)c3ccccc3)CC2)cc1)c1ccc2c(c1)OCCO2	3	-11	16*	11	15	-13
CCNC(=O)C1CC(=O)N(CCCc2ccccc2)C(=Nc2ccccc2)S1 (stereo not given)	-4	7	19*	1	-12	10
CNc1oc(-c2ccccc2F)nc1S(=O)(=O)c1ccc(C)cc1	0	7	-1	-2	2	-19
COc1ccccc1NC(=O)c1ccc(-n2ccnc2)c([N+](=O)[O-])c1	-1	-5	6	-2	10	3
CCOc1ccc(NS(=O)(=O)c2ccc(C(=O)NCC(c3ccco3)N(C)C)cc2)cc1 (stereo not given)	9	-10	11	10	5	-12
COc1cc2c(=O)n(CCC(=O)NCC3CCCO3)c(=O)n(CC(=O)c3ccc(Cl)cc3)c2cc1OC (stereo not given)	-5	11	1	-10	-16	23
CN1CCN(C2=Cc3cc(Cl)ccc3Sc3cc(F)ccc32)CC1	-5	-25	2	0	82*	25
C(=C\c1ccccc1)/CN1CCN(C(c2ccnc3ccccc23)c2nnnn2C2CCCCC2)CC1 (stereo not given)	-7	-26	0	-20	17	15
NC(=O)c1oc2ccccc2c1NC(=O)c1ccc(F)cc1	-6	-30	0	27*	62*	-8
Cc1cc(N2CCCC2)c(F)cc1/C=C\[N+](=O)[O-]	28*	9	25*	28*	20	-2
CCC(=O)c1ccc(OC(C)C(=O)NC2(C#N)CCCCC2)cc1 (stereo not given)	-1	2	0	-5	3	4
Cn1c(=O)c2[nH]c(COc3ccc(C(C)(C)C)cc3)nc2n(C)c1=O	4	-14	14	-5	39*	0
Cc1nc2c(OCc3cccc(Cl)c3)cccn2c1N(C)Cc1cccs1	-4	-13	2	-1	34*	-1
Nc1nc(C2CC2)c(Sc2sc(N)nc2C2CC2)s1	1	3	5	-4	2	14
O=S(=O)(Nc1ccc(Cc2ccncc2)cc1)c1ccc(Cl)c(Cl)c1	-5	-20	8	-8	52*	16
N#Cc1ccccc1Sc1ccccc1C(=O)NCC(c1ccco1)N1CCCCC1 (stereo not given)	-8	-22	0	-20	30*	-6
NS(=O)(=O)c1ccc(CCNC(=O)c2ccccc2F)cc1	-4	-6	0	28*	8	-10
